Key:
[1] = target: T1, Aspartate--tRNA(Asp/Asn) ligase (Mycobacterium tuberculosis (strain ATCC 25618 / H37Rv)) (UniProt P9WFW3); assay: Assay for Asp RNA synthetase-1 from Mycobacterium tuberculosis; type: functional; design: scale not given: direction of the effect not stated beside the values; settings: 30 µM; note: in the data most compounds retested in dose-response had high values
T1 sequence (whole entry): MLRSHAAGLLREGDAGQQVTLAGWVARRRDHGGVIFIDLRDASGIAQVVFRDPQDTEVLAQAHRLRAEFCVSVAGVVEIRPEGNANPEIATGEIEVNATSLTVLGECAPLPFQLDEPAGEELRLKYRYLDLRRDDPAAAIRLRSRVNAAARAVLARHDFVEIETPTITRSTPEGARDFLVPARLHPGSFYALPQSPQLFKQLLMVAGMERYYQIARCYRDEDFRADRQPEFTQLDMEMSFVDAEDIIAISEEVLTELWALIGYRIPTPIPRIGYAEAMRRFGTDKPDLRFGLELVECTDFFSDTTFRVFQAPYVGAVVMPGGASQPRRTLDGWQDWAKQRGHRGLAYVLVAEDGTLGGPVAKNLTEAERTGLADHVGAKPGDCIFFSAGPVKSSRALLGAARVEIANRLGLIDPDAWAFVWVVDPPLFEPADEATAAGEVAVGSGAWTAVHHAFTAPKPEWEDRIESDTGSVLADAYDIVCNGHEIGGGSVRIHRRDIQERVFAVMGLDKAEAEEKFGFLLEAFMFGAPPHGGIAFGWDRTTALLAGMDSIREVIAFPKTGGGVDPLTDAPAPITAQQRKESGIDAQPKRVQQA

[2] = target: Shiga toxin 2 (Escherichia coli O157:H7) (UniProt P09385+P09386); assay: E. coli 0.157:H7 Shiga Toxin SOP - stx2 screening assay; type: functional; design: scale not given: direction of the effect not stated beside the values; settings: 30 µM

Row | SMILES | Percent Effect [1] [%] | Percent Effect [2] [%]
1 | CN(C)C(=O)C1CN(Cc2c[nH]cn2)CCN(C2CCOCC2)C1 (centres undefined) | 0.313 | -8.14
2 | O=C(O)c1ccc(S(=O)(=O)Nc2ccc(Cl)c(F)c2)c(F)c1 | -0.533 | -14.1
3 | COc1cccc(COCC(O)CN2CC(n3cccn3)C2)c1 (centres undefined) | -2.41 | 16.5
4 | CCOc1ccc(C2CC(=O)Nc3c2c(=O)nc2sccn32)cc1 (centres undefined) | 0.813 | -16.9
5 | O=C(CCNc1ncccn1)NCCOc1ccc2c(c1)CCC2 | 1.63 | 35.6
6 | Cc1ccc(CS(=O)(=O)N2CC[C@H]3[C@H]2CCN3C)cc1 | -3.51 | -4.23
7 | CN(CC(=O)N1CCCC1c1cnn(C)c1)c1ccc(Cl)cn1 (centres undefined) | -2.16 | 29.7
8 | Cc1noc([C@@H]2CCCN2C(=O)C2CCN(C(=O)C3CCC3)CC2)n1 | 6.9 | -35.4
9 | COCCCN(CCOC)C(=O)Nc1ccc(C)cc1C | 0.599 | 1.16
10 | Cc1nccn1-c1nccnc1C1CCN(Cc2ccc(F)cc2)CC1 | -0.338 | -6.1
11 | CCc1cnc(CN(C(C)=O)C2CCN(CCc3cnn(C)c3)C2)o1 (centres undefined) | -5.68 | 20.4
12 | c1cnc(N2CCC3(COCc4cnc(-c5cccnc5)nc43)C2)nc1 (centres undefined) | 2.15 | -3.56
13 | Cc1n[nH]c(C)c1C1CCCN1C(=O)NCCSC(C)(C)C (centres undefined) | 3.45 | -9.79
14 | CCc1nc(CCNC(=O)C2CCOC2)sc1C (centres undefined) | -2.83 | 30.6
15 | CN(Cc1ccco1)Cc1cncc2c1CCN(c1ncccn1)C2 | 0.874 | -26.7
16 | CC(C)NC(=O)NCCCc1cc(N)n(-c2ccccc2)n1 | -8.28 | -2.61
17 | CC(C)(C)NC(=O)C1CSCN1S(=O)(=O)c1ccc(F)cc1 (centres undefined) | 5.02 | 1.58
18 | CCc1cc(NCCNc2cccnc2)n2nccc2n1 | 0.0112 | -5.46
19 | N#CC1(C(=O)NCCCNc2ccc(C(F)(F)F)cn2)CCCC1 | 2.12 | 21.2
20 | CN(C)C(=O)N1C[C@H]2CCC[C@@]2(COc2ccccn2)C1 | 3.31 | 10.3
21 | Cc1nc(C2CCCN(C(=O)c3cccc4c3OCO4)C2)no1 (centres undefined) | 5.25 | -12.6
22 | CNc1nc2c(s1)C(=O)CN(C(=O)NCc1ccccc1)C2 | 1.63 | -6.79
23 | Cc1cccc2c1cnn2CCC(=O)NCC(=O)N(C)C | -1.19 | -22.2
24 | COc1ccc(CC(=O)N2CCCN(c3ccc(C#N)cc3)CC2)cc1 | 5.93 | -7.8
25 | CCn1c(CN2CCC(O)(C(=O)OC)CC2)nc2c(F)cccc21 | -3.57 | -24.9
26 | CC(c1ccc(F)c(F)c1)N1CCN(Cc2nccn2C)CC1 (centres undefined) | -2.85 | -13.2

Row | SMILES | Percent Effect [1] [%] | Percent Effect [2] [%]
27 | Cc1ccc(C(=O)N2CCSCC2)cc1NC(=O)Cn1cncn1 | -1 | -22.8
28 | Cn1cnc(S(=O)(=O)NCCN2CCCCCC2=O)c1Cl | -1.7 | 17.3
29 | Cc1noc([C@H]2COC[C@H]3CN(C(=O)Cc4ccc(F)cc4)C[C@H]32)n1 | -3.45 | 23.4
30 | CC(NC(N)=O)C(=O)N(C)CCCc1cc(-c2ccccc2)no1 (centres undefined) | 3.41 | 22.8
31 | CC(=O)Nc1nc(CN2CCOC(Cn3cc(C)cn3)C2)cs1 (centres undefined) | -1.93 | 16.6
32 | CC(C)Cc1noc(CN2CCOC(Cn3cncn3)C2)n1 (centres undefined) | 1.02 | 16.9
33 | O=c1[nH]c(CCN2CCCC(Cn3cncn3)C2)nc2ccccc12 (centres undefined) | -3.23 | -25.8
34 | Cc1nc(N2CCOCC2)nc2c1CCN(C(=O)NC1CCCC1)CC2 | 2.29 | -52.5
35 | Cc1nc(C2(NCC(=O)NCCc3cccs3)CCCC2)no1 | -3.06 | 8.44
36 | CCOc1cccc(CNC(=O)NCC(O)c2cccc(F)c2)c1 (centres undefined) | 9.63 | 16.2
37 | CC(NC1(CNC(=O)C(C)(C)C#N)CCOCC1)c1ccccc1 (centres undefined) | -6.25 | -10.5
38 | CCc1nc(CN2CCCN(C(=O)CCc3ccco3)CC2)cs1 | -4.26 | -71.2
39 | COCCOc1ncccc1C(=O)Nc1ccc(-n2cncn2)c(F)c1 | -3.21 | 30.5
40 | CC(C)c1nn(C)c(N(C)C)c1CNCc1ccccc1CN(C)C | -0.745 | 23.7
41 | O=C1CC(c2ccccc2)C2(CCN(CC3CC3)CC2)N1 (centres undefined) | -1.66 | -14.7
42 | CN(C)CCN1CCO[C@H]2CN(Cc3cnn(C)c3)C[C@H]21 | -1.31 | -7.4
43 | CC(C)(NCC(=O)NCC(F)(F)F)c1ccc2c(c1)OCCO2 | -0.335 | 22.1
44 | Cc1ccc(C(=O)NC2CCN(Cc3noc(CC(C)C)n3)CC2)s1 | 7.55 | -63.2
45 | Cc1cc(C)c(CNC(=O)NCC2CCCO2)c(=O)[nH]1 (centres undefined) | -3.97 | 24.8
46 | Cc1cc(C(=O)N2CCCC(n3ccnc3C)C2)c(C)s1 (centres undefined) | -4.25 | -6.7
47 | O=C(CCn1cnnc1)N1CCCC(c2ncc[nH]2)C1 (centres undefined) | 5.32 | -29.4
48 | Cc1cccc(CCC(=O)N2CCOCC2c2c(C)n[nH]c2C)c1 (centres undefined) | 3.91 | -16.7
49 | CCS(=O)(=O)CCN1CCCC1c1noc(C2CC2)n1 (centres undefined) | -2.94 | -0.711
50 | CN(Cc1ccc(F)cc1)C(=O)NCC1(N2CCOCC2)CCSC1 (centres undefined) | -1.08 | -43.8
51 | COc1cc(CNCCc2cnn(C)c2)cc2c1OCCO2 | -1.03 | 10.4
52 | c1ccc(-c2noc(CN3CCOC(Cn4cccn4)C3)n2)nc1 (centres undefined) | -2.01 | 11.3

Row | SMILES | Percent Effect [1] [%] | Percent Effect [2] [%]
53 | Cc1ccccc1C(=O)N1CCOC2(CNCCOC2)C1 (centres undefined) | -0.279 | -0.428
54 | COc1c(CNC2CCCOc3ccccc32)c(C)nn1C (centres undefined) | -2.86 | -2.26
55 | O=C(c1ccnnc1)N1CCN2C[C@H](Oc3cccc(F)c3)C[C@H]2C1 | -0.611 | -1.95
56 | CC(C)CCn1c(=O)nc2n1C(=O)N(c1ccc(F)cc1)C2 | -0.24 | -15.1
57 | Cc1ccc([C@@H]2CN(C(=O)c3cccnn3)C[C@H]2NC(=O)C2CC2)cc1 | -3.85 | 29.5
58 | OC(CN1CCC(c2ccn[nH]2)CC1)c1cccc(F)c1 (centres undefined) | -4.71 | -2.5
59 | Cc1cnc2n1CCN(C)C21CCN(C(=O)CC(C)C)CC1 | -4.25 | -6.62
60 | COCCO[C@@H]1CCN(C(=O)c2ccc(C)o2)[C@@H]1Cc1cccnc1 | -0.436 | -14.3
61 | Cc1nc(CN2CCC(CNC(=O)Nc3ccccn3)CC2)oc1C | 5.15 | -4.66
62 | O=S1(=O)CCCN1Cc1coc(-c2cccs2)n1 | -3.68 | 0.853
63 | O=C(Cn1nc2c(cc1=O)CCCC2)N[C@@H](Cc1ccccc1)C(=O)O | 0.174 | -48
64 | CNc1cc(N2CCCC2CNCc2ccc(Cl)o2)ncn1 (centres undefined) | -2.44 | 26.8
65 | O=C(c1cc[nH]n1)N1CCCC1C1CCN(Cc2ccccc2)CC1 (centres undefined) | 6.59 | -28.1
66 | O=C1CO[C@@H]2CN(Cc3cccs3)C[C@H]2N1CC1CC1 | 12.1 | -3.56
67 | Cc1cccnc1CN(C)CC1(O)CCCN(CC2CCCCC2)C1=O (centres undefined) | -0.871 | 2.24
68 | COc1ccc(NC(C)C(=O)N2CCN(c3ncccn3)CC2)cn1 (centres undefined) | -4.63 | 5.46
69 | Cc1cccc(COC[C@H]2CC[C@H]3[C@H](CCN3C(=O)CC3CC3)O2)n1 | -1.43 | 1.2
70 | CCO[C@@H]1CO[C@@]2(CCCN(Cc3scnc3C)C2)C1 | -7.13 | -25
71 | COC1CCN(C(=O)Cc2csc(-c3ncccn3)n2)CC1 | -5.19 | 12.8
72 | CN(C)CCN1CCCC12CCN(C(=O)c1cccn1C)CC2 | -5.96 | -0.241
73 | COc1ccccc1C(=O)N1CCCC1Cn1cc(C)cn1 (centres undefined) | 3.31 | 26.5
74 | O=C(CCc1ccsc1)N1CCC(Cc2ccc(CO)cc2)C1 (centres undefined) | 0.501 | -19.1
75 | O=C(CCNC(=O)c1ccccc1N1CCOCC1)NC1CCCC1 | -1.94 | -19.9
76 | Cc1cc(C)n(CCCNC(=O)C(C)NC(=O)c2ccccc2Cl)n1 (centres undefined) | 1.92 | -4.43
77 | COc1cccc(COCC(=O)N2CCN(CC(C)(C)O)CC2)c1 | -1.7 | 9.82
78 | O=C(c1ccco1)N1CCC2(CCOC2)C1 (centres undefined) | 2.53 | -46.7

Row | SMILES | Percent Effect [1] [%] | Percent Effect [2] [%]
79 | CCc1n[nH]c(C2CN(C(=O)c3ccsc3)CCO2)n1 (centres undefined) | -7.75 | 21.9
80 | Cn1c(Cn2cccn2)nnc1C1CCCN(c2ccncc2F)C1 (centres undefined) | -0.254 | -2.56
81 | CCn1ccnc1CN1CCOC(CNc2cccnn2)C1 (centres undefined) | -0.152 | -18.9
82 | COCCN1CCN(CCCS(=O)(=O)c2ccccc2)CC1C (centres undefined) | -4.25 | -5.54
83 | CN(Cc1cccc(O)c1)CC1CCCN(CCc2ccc(Cl)cc2)C1 (centres undefined) | 4.47 | -33.8
84 | Cc1ccsc1CN(C)Cc1nc2c(cnn2C)c(=O)[nH]1 | -2.46 | -6.66
85 | Cn1nc2c(cc1=O)CN(Cc1coc(-c3cccs3)n1)CC2 | 39.2 | -29.8
86 | Cc1cc(C(F)(F)F)nn1C(C)C(=O)Nc1ccncc1 (centres undefined) | -0.755 | -29.5
87 | O=C(c1cc(COc2ccc3c(c2)OCO3)[nH]n1)N1CCCC1 | 0.912 | -23.7
88 | CC(Cn1cccn1)NC(=O)NCc1cccnc1OC1CCCC1 (centres undefined) | -4.78 | -7.65
89 | CN(CCc1ccccc1)Cc1cc(C(=O)N2CCCC2(C)C)no1 | 0.433 | -34.7
90 | CN(C)CC(=O)N1CCOC2(CCCN(c3ncccc3F)C2)C1 (centres undefined) | 1.93 | -5.68
91 | Cn1ncc2c(=O)[nH]c(CN(Cc3cccc(F)c3)C3CC3)nc21 | -6.19 | 3.9
92 | Cc1ccc(C(=O)NCC2(O)CCOCC2)cc1Br | -1.3 | 8.46
93 | COc1ccccc1NC(=O)CSC1CCc2ccccc2NC1=O (centres undefined) | -0.871 | -1
94 | NCc1cnn(-c2ccccc2C(=O)NCc2ccncc2)c1 | -3.11 | 13.2
95 | O=C(NCc1cc[nH]n1)NCC(c1ccc(F)cc1)N1CCOCC1 (centres undefined) | -0.433 | -14.2
96 | Cc1csc(CNC(=O)N(C)Cc2cnn(C)c2)n1 | 1.54 | -1.35
97 | NC(=O)c1cc(NC(=O)NCCc2cc(F)cc(F)c2)ccc1F | 4.79 | -82
98 | Nc1nc(CCC(=O)N2CCOC(CC3CCCCC3)C2)cs1 (centres undefined) | -4.71 | 19
99 | O=C1CC(c2ccncc2)c2c(c(C(=O)O)cn2-c2ccc(F)cc2)N1 (centres undefined) | 2.32 | -17.3
100 | O=C(NCCCn1cncn1)NCC(c1ccco1)N1CCCCC1 (centres undefined) | 7.12 | 18.2
101 | CCO[C@@H]1CCN(C(=O)c2cscn2)[C@@H]1Cc1cnn(C)c1 | -2.13 | 1.75
102 | CC(C)NC(=O)N1C[C@H]2C[C@H](C(=O)NCc3ccccc3)[C@@H](C1)O2 | 2.3 | 1.68

— ChEMBL document CHEMBL3988442, “University of Dundee, Small-Polar-MMV Screening Library” (2021)
